Here are results for 11 compounds from PubChem BioAssay.

The source made the active and inactive calls. Unless noted, how the calls were made is not given here.

Test [1] can be described thus: HepG2 liver cancer cell viability effects, profiling panel, resazurin fluorescence, 24 h, PK04 Diversity Set (AID 1172). Further: test concentration not given here. The settings on record: higher = more signal. Background: Alamar Blue is a resazurin reagent that responds to reducing activity.
Test [2] can be described thus: basal S. cerevisiae growth modulation, no modifier, primary screen, OD600, strain BY4716, 24 h, basal condition (AID 1173). As to conditions: OD600, 24 h, higher = more signal, called active from +8 up or from −8 down.
The nature of test [3]: MM1S myeloma cell viability, profiling panel, resazurin fluorescence, basal, 24 h, PK04 Diversity Set (AID 1174).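 Further: MM1S multiple myeloma cell line; test concentration not given here.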 The settings on record: higher = more signal, called active from +8 up or from −8 down.
The target of test [4] is Dihydroorotate dehydrogenase (quinone), mitochondrial (Plasmodium falciparum (isolate 3D7)) (UniProt Q08210). The test is described as follows: PfDHODH enzyme inhibitors, primary screen, biochemical, C-terminal His tag, absorbance 600 nm (AID 1175).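 Further: recombinant parasite enzyme with a five histidine tag at its C terminus; test concentration not given here.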 The settings on record: DCIP absorbance 600 nm, higher = more signal, called active from +8 up or from −8 down.
Dihydroorotate dehydrogenase (quinone), mitochondrial (Plasmodium falciparum (isolate 3D7)), sequence (Q08210 whole entry, looked up): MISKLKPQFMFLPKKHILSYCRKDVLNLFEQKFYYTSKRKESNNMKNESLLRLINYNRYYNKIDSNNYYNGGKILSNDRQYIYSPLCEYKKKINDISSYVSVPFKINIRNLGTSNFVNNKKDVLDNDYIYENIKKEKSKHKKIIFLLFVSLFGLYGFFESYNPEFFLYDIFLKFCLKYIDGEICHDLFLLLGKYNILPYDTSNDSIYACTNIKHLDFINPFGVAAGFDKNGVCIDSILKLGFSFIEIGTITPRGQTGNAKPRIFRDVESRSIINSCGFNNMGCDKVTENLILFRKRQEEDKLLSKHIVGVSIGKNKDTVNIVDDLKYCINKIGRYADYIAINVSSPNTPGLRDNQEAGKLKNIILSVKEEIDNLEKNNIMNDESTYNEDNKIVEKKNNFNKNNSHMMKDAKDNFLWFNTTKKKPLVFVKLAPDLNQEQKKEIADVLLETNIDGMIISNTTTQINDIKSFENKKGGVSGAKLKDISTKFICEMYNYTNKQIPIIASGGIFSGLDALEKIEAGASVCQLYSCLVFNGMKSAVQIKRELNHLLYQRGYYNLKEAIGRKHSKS
The nature of test [5]: P. aeruginosa biofilm formation inhibitors, primary screen, strain PAO1, LB-PBS medium, absorbance 600 nm (AID 1176). Further: test concentration not given here. The settings on record: P. aeruginosa PAO1 growth/biofilm, A600, 12 h; higher = more signal.
Test [6] can be described thus: S. cerevisiae RM11-1a growth modifiers, primary screen, strain RM11-1a, OD600, basal, 24 h (AID 1177).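 Further: cultures grown under basal conditions with no added stressor; test concentration not given here.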 As to conditions: OD600, 24 h, higher = more signal, called active from +8 up or from −8 down.
Test [7] can be described thus: E. coli acrAB mutant growth effects, primary screen, E. coli filamentation inducers, strain DRC39, OD650, 24 h (AID 1178).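 Further: growth measured as culture turbidity by optical density at 650 nm; test concentration not given here.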 The settings on record: higher = more signal, called active from +8 up or from −8 down.
The nature of test [8]: E. coli acrAB mutant growth effects, primary screen, E. coli filamentation inducers, strain DRC39, OD650, 48 h (AID 1179).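 Further: screen aims at cell division blockers that make cells filament.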 The settings on record: E. coli DRC39 delta-acrAB growth, higher = more signal, called active from +8 up or from −8 down.
The nature of test [9]: RPMI8226 myeloma cell viability, profiling panel, resazurin fluorescence, basal, 24 h, PK04 Diversity Set (AID 1180).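 Further: RPMI8826 multiple myeloma cell line at 5000 cells per well; test concentration not given here.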 As to conditions: higher = more signal.
Test [10] addresses E3 ubiquitin-protein ligase XIAP (Homo sapiens) (UniProt P98170). The test can be described thus: XIAP binders, primary screen, biophysical, small-molecule microarray, fluorescence 635 nm (AID 1181).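 Further: score merges 667 nm emission and signal to noise over triplicate slides.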 As to conditions: small-molecule microarray binding, higher = more signal.

E3 ubiquitin-protein ligase XIAP (Homo sapiens), sequence (P98170 whole entry, looked up): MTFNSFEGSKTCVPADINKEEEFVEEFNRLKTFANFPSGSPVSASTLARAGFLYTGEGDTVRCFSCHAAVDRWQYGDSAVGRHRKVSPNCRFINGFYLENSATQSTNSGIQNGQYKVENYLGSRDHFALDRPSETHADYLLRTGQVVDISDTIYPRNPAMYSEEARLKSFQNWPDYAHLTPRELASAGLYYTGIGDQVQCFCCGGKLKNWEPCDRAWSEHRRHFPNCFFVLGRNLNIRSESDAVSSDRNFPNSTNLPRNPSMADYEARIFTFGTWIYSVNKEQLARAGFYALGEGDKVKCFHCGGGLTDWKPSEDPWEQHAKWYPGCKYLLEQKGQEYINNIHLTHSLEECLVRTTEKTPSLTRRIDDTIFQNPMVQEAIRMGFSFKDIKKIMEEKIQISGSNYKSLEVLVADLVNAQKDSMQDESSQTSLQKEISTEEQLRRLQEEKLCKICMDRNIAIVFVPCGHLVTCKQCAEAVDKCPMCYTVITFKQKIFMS

With `CCCCCCc1nc(-c2ccc(OC)nc2)c(C)c2c1[Si](C(C)C)(C(C)C)OC2`, the z-score is 0.167 in test [1]; -0.121 (inactive) in [2]; 1.86 (inactive) in test [3]; 0.444 (inactive) in test [5]; -0.745 (inactive) in test [6]; 0.746 (inactive) in test [7]. Besides, the figures for the z-score in test [8] and in test [9] were -0.0026 (inactive) and 0.781, respectively. Besides, the figures for the composite z-score in [4] and in [10] were -3 (inactive) and 0.128, respectively.
As for `COc1ccc([Si](C)(C)[C@@H]2[C@@H](CC(=O)N3CCC[C@H]3CO)O[C@]3(C(=O)N(Cc4cccc(N5C(=O)c6cccc7cccc5c67)c4)c4ccccc43)[C@H]2C)cc1`, the z-score in test [1] was -0.49; in [2] it was 0.313 (inactive); in test [3], -1.84 (inactive); in test [5], 0.343 (inactive); in test [6] it was 0.0797 (inactive); in test [7], 0.995 (inactive). Moreover, the z-score in [8] was 0.787 (inactive); in test [9], -1.53. Moreover, the composite z-score is -1.54 (inactive) in test [4] and 0.0834 in [10].
As for `COc1ccc([Si](C)(C)[C@H]2[C@H](CC(=O)N(CCO)Cc3ccccc3)O[C@@]3(C(=O)N(Cc4ccc(N5C(=O)c6cccc7cccc5c67)cc4)c4ccccc43)[C@@H]2C)cc1`, the z-score was -1.14 in test [1]; 1.21 (inactive) in [2]; -2.21 (inactive) in test [3]; 0.319 (inactive) in test [5]; 2.45 (inactive) in [6]; -0.838 (inactive) in [7]. The z-score in test [8] was -1.02 (inactive); in [9], -2.14. In addition, the composite z-score in [4] was -1.51 (inactive); in test [10], 0.177.
Turning to `CCOC(=O)C=C1C[C@@H](c2cccc([N+](=O)[O-])c2)O[C@@H](c2cccc([N+](=O)[O-])c2)O1`, the z-score in test [1] was 0.151; in [2], 2.03 (inactive); in [3], 0.226 (inactive); in test [5], 0.285 (inactive); in test [6] it was 1.79 (inactive); in [7], -0.402 (inactive). The results for the z-score in test [8] and in test [9] were 0.335 (inactive) and -0.969, respectively. Moreover, the composite z-score in test [4] was 0.917 (inactive); in [10], 0.127.
`C=C(CCCC)/C(=C/C[C@@H](OC(C)=O)c1cccc(OCCO)c1)c1cc(C(=O)OC)ccc1OC`: the z-score was 0.978 in [1]; 1.12 (inactive) in [2]; 0.0348 (inactive) in [3]; 0.0599 (inactive) in [5]; 0.523 (inactive) in test [6]; 0.508 (inactive) in test [7]. Moreover, the z-score in test [8] is 0.583 (inactive); in test [9] it was 0.1. Further, the composite z-score in test [4] is -0.943 (inactive); in test [10] it was -0.0447.
Consider `COC(=O)C(CC#Cc1ccc2c(c1)[C@]1(C(=O)N2)[C@H](C(N)=O)[C@H]2C(=O)O[C@H](c3ccccc3)[C@H](c3ccccc3)N2[C@@H]1c1ccccc1OCCO)C(=O)OC`, for which the z-score was -2.07 in test [1]; 0.289 (inactive) in [2]; -9.27 (active) in test [3]; 2.35 (inactive) in test [5]; 2.62 (inactive) in test [6]; 0.0025 (inactive) in test [7]. Also, the z-score was 0.957 (inactive) in test [8] and -7.44 in [9]. Further, the composite z-score is 1.53 (inactive) in [4] and 0.0289 in [10].
Turning to `COC(=O)C(CC#Cc1ccc2c(c1)[C@]1(C(=O)N2)[C@H](c2ccccc2OCCO)N2[C@H](c3ccccc3)[C@H](c3ccccc3)OC(=O)[C@H]2[C@@H]1C(=O)N1CCN(c2ncccn2)CC1)C(=O)OC`, the z-score in test [1] is -0.0452; in test [2], 2.09 (inactive); in test [3], -0.935 (inactive); in test [5] it was 2.29 (inactive); in test [6], 3.65 (inactive); in test [7], 0.236 (inactive). For the same compound, the z-score is -0.11 (inactive) in test [8] and -4.73 in test [9]. Besides, the composite z-score was -16.6 (active) in test [4] and 0.306 in test [10].
For the compound `O=C(c1ccccc1)N1Cc2ccccc2C[C@@]2(N=C(c3ccc(OCCCO)cc3)O[C@H]2c2ccccc2)C1=O`, the z-score in test [1] was -1.51; in [2], 0.728 (inactive); in [3], -3.22 (inactive); in [5] it was 1.49 (inactive); in [6], 1.39 (inactive); in test [7], 0.0557 (inactive). Moreover, the z-score was -0.469 (inactive) in test [8] and -3.73 in [9]. In addition, the values for the composite z-score in test [4] and in [10] were 0.23 (inactive) and 0.0797, respectively.
Turning to `COCCCNC(=O)[C@]1(Cc2ccccc2N=[N+]=[N-])N=C(c2ccc(OCCCO)cc2)O[C@@H]1c1ccccc1`, the z-score is 0.83 in test [1]; -0.591 (inactive) in [2]; -1.25 (inactive) in test [3]; -0.444 (inactive) in test [5]; -0.029 (inactive) in test [6]; 2.99 (inactive) in test [7]. The z-score in [8] was 0.26 (inactive); in [9], -0.953. Also, the composite z-score in test [4] is -0.28 (inactive); in test [10], 0.267.
For `COc1ccc([Si](C)(C)[C@@H]2[C@@H](CC(=O)N3Cc4ccccc4C[C@H]3CO)O[C@]3(C(=O)N(Cc4ccc(I)cc4)c4ccccc43)[C@H]2C)cc1`, the z-score in [1] was 0.454; in test [2], -0.0671 (inactive); in [3], -1 (inactive); in test [5] it was 0.662 (inactive); in test [6] it was 2.33 (inactive); in [7], 0.101 (inactive). In addition, the z-score in test [8] was -0.092 (inactive); in test [9], -0.336. For the same compound, the results for the composite z-score in test [4] and in [10] were 0.312 (inactive) and 0.262, respectively.
Turning to `CCCCC(=C=CC[C@H](O)c1cccc(OCCO)c1)C[C@H](O)c1cc(Cl)cc(Cl)c1O`, the z-score in test [1] was 1.89; in test [2], -2.65 (inactive); in test [3], 0.356 (inactive); in test [5] it was 0.318 (inactive); in test [6], 0.275 (inactive); in test [7], 1.07 (inactive). Also, the values for the z-score in [8] and in [9] were 0.923 (inactive) and 0.242, respectively. Also, the composite z-score is 0.189 (inactive) in test [4] and -0.206 in test [10].
